Assay outcomes as filed in PubChem BioAssay.
In the library only some 5.7% were active in any assay of this set; here they are far more common.
NADH enzymes – inhibition of NAD/NADH coupling enzymes, library profiling. actives 0.02% (n = 65,000). AID 774. coupled PK/LDH NADH assays, four targets. IC50, µM (highest dose often 10 µM), for inactives: top-dose inhibition;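 active = single-dose screening hits from any of four coupled enzyme assays that gave an IC50 when retested across doses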;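 note: the DPM-DC format reads NADH fluorescence rather than 340 nm absorbance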
Hsp90 inh – displaces geldanamycin probe from tumor Hsp90; NCI-N417 lysate Hsp90, Cy3B-geldanamycin FP displacement; inhibition, % at 30 µM; actives 0.35% (n = 64,000); AID 429;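 active = inhibition above 50%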;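 note: 0% = tracer plus lysate wells and 100% = tracer alone without lysate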
DUSP1 inh – human dual specificity phosphatase 1 inhibition; P28562; recombinant MKP-1, OMFP hydrolysis fluorescence; inhibition, %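 (compounds tested at a single concentration somewhere between 10 and 100 µM)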; actives 0.15% (n = 65,000);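 active = inhibition above about 50%, limit read from the data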;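 note: 0% = DMSO max control wells and 100% = wells with enzyme stopped by NaOH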
Target sequence (P28562 whole entry, looked up): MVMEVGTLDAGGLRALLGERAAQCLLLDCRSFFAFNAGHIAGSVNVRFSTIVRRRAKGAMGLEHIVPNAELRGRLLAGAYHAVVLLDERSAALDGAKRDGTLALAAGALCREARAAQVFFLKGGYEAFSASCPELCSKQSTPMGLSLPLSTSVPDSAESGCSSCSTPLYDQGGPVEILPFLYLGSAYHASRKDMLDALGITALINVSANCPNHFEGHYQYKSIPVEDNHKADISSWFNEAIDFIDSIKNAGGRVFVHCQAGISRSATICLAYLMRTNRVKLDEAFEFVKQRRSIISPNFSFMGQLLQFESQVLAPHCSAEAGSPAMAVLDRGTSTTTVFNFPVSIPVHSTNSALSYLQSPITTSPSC
Cdc25B inh – human M-phase inducer phosphatase 2 inhibition | actives 0.1% (n = 65,000) | P30305 | inhibition, %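 (compounds tested at 10 µM final in the well)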 | recombinant Cdc25B, OMFP fluorescence Ex485/Em525; in the data active = inhibition above about 50%
Autofluor 339 – intrinsic fluorescence of library compounds, ex339/em460 – biochemical, MLSMR library, data from DPM-DC assay, artefact control, profiling panel; compound autofluorescence, ex339/em460 nm, NADH buffer; stronger effect = higher value; 1 = no-compound wells, NADH background; actives 5.5% (n = 65,000); fluorescence fold increase at 10 µM; AID 709;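 active = at 10 µM, mean starting fluorescence two-fold or more over control wells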;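 note: signal is the first read of a kinetic run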
Abs 340nm – compounds absorbing at 340 nm; compound absorbance at 340 nm, fold over control; fold change at 10 µM; 65,000 tested, under 10 active;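 active = at 10 µM dose, initial 340 nm absorbance at least 2 fold that of control wells; inactive = change under 2 fold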;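 note: initial absorbance extrapolated from kinetic A340 decline of NADH oxidation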
Active calls of the source: *; · = not tested or not shown.

SMILES	NADH enzymes	Hsp90 inh	DUSP1 inh	Cdc25B inh	Autofluor 339	Abs 340nm
Cc1cc(NC(=O)c2cccc(C(=O)Nc3cc(C)on3)n2)no1	9%	-3	-2	-4	1.1	1
O=c1c2cc(N3CCOCC3)ccc2[nH]c(=S)n1CCCN1CCCC1	8%	0	-2	-21	2	1
CC(C)c1nc2oc3c(N4CCNCC4)ncnc3c2c2c1CCC2	6%	1	35	-16	2	1
CCCCCCCCCCCCC/C=C/C(O)C(N)CO (configuration not stated)	·	3	·	·	·	·
CC(COc1ccc(/C=C/c2ccccc2)cc1)[N+](C)(C)C (configuration not stated)	·	0	·	·	·	·
CCCn1c(C)nc2c(c1=O)c1nc3ccccc3nc1n2CCc1ccccc1	3%	-2	15	5	3.1*	1
CC(C)c1nc2sc3c(SCC(=O)NCc4ccco4)ncnc3c2c2c1CCC2	4%	·	43	19	1.1	1.1
Cc1ccc(S(=O)(=O)N2CCC(C(=O)OC(C)C(=O)NCc3ccc4c(c3)OCO4)CC2)cc1 (configuration not stated)	6%	-4	-27	-4	1.1	1
Cc1nc2oc3c(NCc4ccccc4)ncnc3c2c2c1COC(C)(C)C2	9%	-1	-6	9	2.5*	1
Cc1cc(NC(=O)c2cc(-c3ccncc3)nc3c(C)cccc23)no1	6%	-17	18	-3	2.7*	1.1
COc1cccc2[nH]c3c(N4CCN(Cc5ccc6c(c5)OCO6)CC4)ncnc3c12	9%	-2	39	-2	3.9*	1.1
O=C1CC(N2CCN(Cc3ccccc3)CC2)C(=O)N1c1ccccc1 (configuration not stated)	0%	-3	10	-3	1.1	1.1
CCOC(=O)c1ccc2ncc(C(=O)OCC)c(NCc3ccco3)c2c1	12%	-5	33	-14	3.8*	1.1
CNC(=O)c1cc2cc(OC)ccc2oc1=N	4%	-4	-16	-5	2.5*	1.1
COc1cccc(C2/C(=C(\O)c3c(C)nc4c(C)cccn34)C(=O)C(=O)N2CCCN(C)C)c1OC (configuration not stated)	2%	0	-8	-1	1.1	1
CCOC(=O)c1cc(-c2ccncc2)nc2c1c(C)nn2-c1ccccn1	4%	-7	29	7	1.5	1.1
Cc1cc(N2CCN(C3CCCC3)CC2)n2c(nc3ccccc32)c1C#N	2%	-7	9	-1	2.5*	1
O=C1CC(c2cccs2)CC2=C1C(c1ccccc1)n1ncnc1N2 (configuration not stated)	6%	-4	0	-3	1.6	1
CCOC(=O)COc1cc2c3c(c(=O)oc2cc1C)CCCC3	11%	-4	6	-10	1.8	1.1
COc1ccc2[nH]c(=O)c(CN(Cc3nnnn3Cc3ccc(F)cc3)CC3CCCO3)cc2c1 (configuration not stated)	12%	-4	27	-11	2*	1
COc1nc(-c2ccc(Cl)cc2)ccc1-c1noc(-c2ccco2)n1	8%	-8	22	-7	1.7	1.1
N#C/C(=C\c1ccc(O)c(O)c1)C(=O)Nc1ccccc1	·	83*	·	·	·	·
COC(=O)c1ccc(Cn2cnc3c(sc4nc(N5CCOCC5)c5c(c43)CCCC5)c2=O)o1	4%	-3	4	19	1.3	1
O=C(c1ccc(CSCc2ccccc2F)o1)N1CCN(c2ccc(N3CCOCC3)nn2)CC1	4%	-4	2	-11	2.4*	0.98
CCOC(=O)c1cnn(-c2cc(C)c3ccccc3n2)c1N	6%	-2	6	-2	1.1	1.4
SMILES	NADH enzymes	Hsp90 inh	DUSP1 inh	Cdc25B inh	Autofluor 339	Abs 340nm
Cc1ccc(NC(=O)c2ccccc2O)cc1	2%	-3	3	-14	1.3	1
Cc1ccc(S(=O)(=O)N2CCC(C(=O)N[C@@H](C)C(=O)Nc3ccc4c(c3)OCO4)CC2)cc1	6%	65*	-16	2	1.1	1
Nc1c(S(=O)(=O)c2cccc(Cl)c2)c2nc3ccccc3nc2n1/N=C/c1ccc(O)c(O)c1	8%	59*	33	26	1.4	1.2
Cc1ccc2c(c1)c1ncnc(N3CCOCC3)c1n2C	5%	-8	-17	-1	3.8*	1
CC1C2CC(CC1(C)C)N(C(=O)Nc1ccc3nccnc3c1)C2 (configuration not stated)	2%	-3	15	-9	2.2*	1.1
COc1ccc(C)cc1NC(=O)c1ccoc1C	8%	-3	9	-9	1.1	1
N#Cc1cc2c(=O)n3ccccc3nc2n(Cc2cccnc2)c1=O	8%	-7	-6	-3	3.8*	1.1
O=C(Cn1cnc2ccccc2c1=O)Nc1ccc2c(c1)OCCO2	4%	2	25	0	1.1	1
Nc1ncnc2c1nc(Sc1ccc(Cl)cc1)n2C1OC2COP(=O)(O)O[C@@H]2[C@@H]1O (some centres not stated)	·	3	·	·	·	·
O=c1c(O)c(-c2cccs2)oc2ccccc12	4%	-3	6	5	3.7*	1.2
CCN1CCN(c2cc(C)c3cc(NC(=O)Cc4ccc(OC)c(OC)c4)ccc3n2)CC1	1%	0	2	-11	2.1*	1.1
Cc1cc(NCCCN2CCOCC2)n2ncc(-c3ccc(Cl)cc3)c2n1	12%	1	16	-22	3.9*	1
CCCCCn1c(=NC(C)=O)c(C#N)cc2c(=O)n3cccc(C)c3nc21	5%	-15	-6	8	3.6*	1.1
Cc1ccc(-c2nnc3n2N=C(c2ccccc2Br)CS3)cc1	2%	2	12	9	1.1	1.1
NC(=O)c1nn(-c2ccccc2)nc1N	2%	1	6	-14	3.9*	1.1
CCCn1c(=N)c(C(=O)NCC2CCCO2)cc2c(=O)n3cccc(C)c3nc21 (configuration not stated)	17%	-2	-20	-7	3.7*	1
O=S(=O)(c1ccccc1)c1nc(-c2ccco2)oc1NCc1cccnc1	1%	-3	6	-6	1.1	1.1
CN(C(=O)NC(=O)C1=C(N2CCOCC2)/C(=C/c2ccccc2)CC1)S(C)(=O)=O	9%	0	16	4	2.9*	1.1
